tested on: VDR:RXRa (NR concentration 270 nM, RXRa partner concentration 90 nM); assay: PBM binding z-score (relative to random genomic background probes); higher = stronger binding; sequences stand for … in GC…GCGATTGACAGCGTAGAATGAAGG
Method: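 Protein-binding microarray (Agilent 4x180K custom design, double-stranded 60-nt probes: 5' GC cap, 34-nt variable region, 24-nt constant primer region; full probe sequence given). Purified or IVT nuclear receptor:RXRα heterodimers (3:1 NR:RXRα, mostly 270:90 nM) or homodimers were incubated for 1 h in PBS with 2% milk and no ligand, then detected with Alexa488 antibodies. Fluorescence from o1-orientation probes (~5 replicates averaged) was converted to z-scores against 500 random hg19 background probes. Variable regions are seed direct-repeat (DR0–DR5) sites, all their single-nucleotide variants and half-site ablations.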

Going from TCATATAGGTTAATGCTAGGTGAAAGTCCGATCT to CCGACTGGGGCGAAGGTTACCATACTCAGTACGA, the PBM binding z-score falls from 1.43 to 0.0154.

Going from CGTACTAGGTCATCCAGGACAGTGAATACATTGA to CCGACTGGTGCATAAGGTTACCATAAGCCAGCCC, the PBM binding z-score falls from 4.32 to 0.347.

Going from TGCATGAGGTTAAAGATCAGGGAACGTGGCGTCG to TAGCCTAGGTCATGCGTGCCAGTATAGTGTCGGC, the PBM binding z-score rises from 2.1 to 2.31.

First: ATCGAAAGGTCGTGAGGTGAGTATACAGAAAGGC
Second: CGAACTAGGTCATTGACATGACAGTGAATAGTAA
The PBM binding z-score of the first is higher: 3.69 for the first, 2.16 for the second.

Going from ATTGAAAGGTCGAAGGTGAGTATACCCACCCGAA to CGTCCAAGGTCAAAGGTCAGTGAGGAGATGACGG, the PBM binding z-score rises from 3.13 to 6.92.

Compared with CCGACTGGCGCATAAGGTTACCATAAGCCAGCCC, ATAATGAGGTTATTAAGATCAGGGAATTGCGGTC is higher in PBM binding z-score: -0.0103 for the first, 2.88 for the second.

Going from CGTACTGGGCCAAGGTCATTGATCAGTCAAAGCA to TCATATAGGTAACTGCTAGGTGAAAGTCCGATCT, the PBM binding z-score falls from 3.3 to 0.632.

Going from TCGAGTAGGTAACCAATGGGGCATTCAGCTTTCT to CGTCAAAGTTCAACTAAGGTAACGTACAGCACGC, the PBM binding z-score rises from -0.172 to 4.64.

First: ACTAGCAGGCCATGTTTGGGTCACTCAAACAAAG
Second: TCACATAGGTAAACAGGTGAAAGTCCGTAAGTTA
The PBM binding z-score of the first is lower: 0.631 for the first, 0.849 for the second.

Going from TCTCGGACGACACGAAAGGTCAGAGCTCGACATC to TCTCGGAGGACACGAAAGGTCAAAGCTCGACATC, the PBM binding z-score rises from 2.96 to 4.67.

Going from TCATATAGGTAAAGGTGAAAGTTGAACGATATGA to CCTAGCAGGCCAGGGTGACTCAAGCATTTCGCTT, the PBM binding z-score falls from 1.58 to -0.639.

Compared with CGAACTAGGTCATTGACAGGTCAGTGAATAGTAA, CAAACTACGTCAAGAGGTCAAAGTCCGCTTCCCG is higher in PBM binding z-score: 3.9 for the first, 5.03 for the second.

Compared with GGAACGAGGGCAAAGTTGACAGCATCTGTCGACG, TCAGACAGGTTAAGGTAACTCAGGTACGCAGTCG is lower in PBM binding z-score: 1.6 for the first, 1.53 for the second.

First: GGAACGAGGGCATTCGAGTTGTTAGCATGGCGAT
Second: AGAAGGAGGGCAATGAGTTGATAGCACGGGTGGC
The PBM binding z-score of the first is lower: 2.82 for the first, 4.93 for the second.

Compared with GCGACTGGGGCATAGCAGGTTACCATAAGGTTGG, TCTTGTAGATCAATAGAGGTTAAGAGAGTGCGCT is higher in PBM binding z-score: -0.336 for the first, 2.79 for the second.

First: TCGCCTAGGTCATTGGGCCAGTATAGTACGCATC
Second: AGAATGAGGTTATAGGTAGATCAGGGAAGAAAGT
The PBM binding z-score of the first is higher: 2.23 for the first, 1.44 for the second.

First: GATACAGGGTCAAGGCCAAAGTACGCGTATTGAT
Second: AGTCGAAGTTCATCTAGGTAACGTAAGATATGCT
The PBM binding z-score of the first is higher: 4.44 for the first, 3.51 for the second.

Compared with GCTTACGGGTCAAAGGTTCTAGCATGAATAGAAT, TCTGCTAAGTCAACGATGGTCAGCTAATCTGCTA is lower in PBM binding z-score: 4.42 for the first, -0.644 for the second.

Going from CGTCCAAGGTCAGTGCTAGGTCAGTGAAAGCATT to TGAATGAGCTTAAAGATCAGGGAACGTGGCGTCG, the PBM binding z-score falls from 3.71 to -0.548.

First: TCTTGTAGATCAAAGGTTAAGAAAGCCGAAGCCT
Second: ATCGAAAGGTCGTAAGGTGAGTATACAGAAAGGC
The PBM binding z-score of the first is lower: 1.37 for the first, 3.26 for the second.

Source: the supplement of paper PMC6555819
